Assay results: the supplement of paper PMC11732987, “Enantioselective OTUD7B fragment discovery through chemoproteomics screening and high-throughput optimisation” (Communications Chemistry, 2025)

What was measured:
Assay in all cases: log2 ratio of Biotin-Ahx-Ub-VS probe labelling (fragment/DMSO); higher = less target engagement (more negative = stronger competition), active = hit call of the paper (q ≤ 0.05, log2 ratio ≤ -1)
Conditions in all cases: compound concentration: 200 uM; treatment time: 3 h
USP19 = biological target: T1, USP19 (UniProt O94966)
T1 sequence (whole entry): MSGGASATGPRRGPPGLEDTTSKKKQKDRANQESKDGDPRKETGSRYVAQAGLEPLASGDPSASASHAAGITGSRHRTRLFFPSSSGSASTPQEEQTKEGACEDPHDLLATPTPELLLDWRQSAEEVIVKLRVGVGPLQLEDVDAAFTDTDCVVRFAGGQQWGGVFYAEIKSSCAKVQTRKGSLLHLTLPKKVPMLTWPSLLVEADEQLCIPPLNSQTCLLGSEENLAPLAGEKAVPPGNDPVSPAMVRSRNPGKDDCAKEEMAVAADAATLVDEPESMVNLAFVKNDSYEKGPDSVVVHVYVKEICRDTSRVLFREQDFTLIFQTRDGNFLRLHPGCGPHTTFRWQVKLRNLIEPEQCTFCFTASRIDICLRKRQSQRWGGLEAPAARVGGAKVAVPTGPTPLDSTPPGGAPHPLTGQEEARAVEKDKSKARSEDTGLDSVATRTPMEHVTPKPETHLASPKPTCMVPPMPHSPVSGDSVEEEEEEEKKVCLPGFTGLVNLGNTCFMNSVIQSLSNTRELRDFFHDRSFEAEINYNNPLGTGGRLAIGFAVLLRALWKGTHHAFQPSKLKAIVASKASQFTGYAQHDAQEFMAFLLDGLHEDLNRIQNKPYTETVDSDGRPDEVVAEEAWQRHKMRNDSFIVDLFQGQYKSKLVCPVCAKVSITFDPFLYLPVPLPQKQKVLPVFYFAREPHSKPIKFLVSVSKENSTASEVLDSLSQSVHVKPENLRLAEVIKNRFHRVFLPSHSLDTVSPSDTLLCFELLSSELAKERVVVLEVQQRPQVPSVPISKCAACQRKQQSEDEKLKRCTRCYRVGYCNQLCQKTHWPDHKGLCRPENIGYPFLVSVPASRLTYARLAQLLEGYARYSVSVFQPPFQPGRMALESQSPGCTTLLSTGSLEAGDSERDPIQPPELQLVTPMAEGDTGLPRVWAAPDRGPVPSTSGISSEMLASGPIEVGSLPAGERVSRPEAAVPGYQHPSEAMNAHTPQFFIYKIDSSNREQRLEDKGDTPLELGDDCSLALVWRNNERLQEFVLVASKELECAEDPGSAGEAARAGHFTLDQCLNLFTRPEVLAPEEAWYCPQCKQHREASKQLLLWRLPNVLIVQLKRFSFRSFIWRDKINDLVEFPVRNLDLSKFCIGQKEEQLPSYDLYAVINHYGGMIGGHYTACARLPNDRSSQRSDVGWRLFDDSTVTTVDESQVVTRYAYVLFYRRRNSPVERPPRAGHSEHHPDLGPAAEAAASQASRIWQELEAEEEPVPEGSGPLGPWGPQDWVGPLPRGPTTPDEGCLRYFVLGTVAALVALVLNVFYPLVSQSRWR
How it was run: (§1)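 Global-median-normalised Spectronaut label-free quantities were compared by unpaired t-test, and values are average log2 ratios of fragment over vehicle. Only proteins with ≥2 unique peptides were used. HEK293T lysate (495 µg per sample) was treated in triplicate with fragment at 200 µM or vehicle for 3 h and then with Biotin-Ahx-Ub-VS at 0.5 µM final for 1 h. Labelled DUBs were then NeutrAvidin-enriched, digested with LysC and trypsin, and run by diaPASEF LC-MS/MS.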

USP22 = biological target: T2, USP22 (UniProt Q9UPT9)
T2 sequence (whole entry): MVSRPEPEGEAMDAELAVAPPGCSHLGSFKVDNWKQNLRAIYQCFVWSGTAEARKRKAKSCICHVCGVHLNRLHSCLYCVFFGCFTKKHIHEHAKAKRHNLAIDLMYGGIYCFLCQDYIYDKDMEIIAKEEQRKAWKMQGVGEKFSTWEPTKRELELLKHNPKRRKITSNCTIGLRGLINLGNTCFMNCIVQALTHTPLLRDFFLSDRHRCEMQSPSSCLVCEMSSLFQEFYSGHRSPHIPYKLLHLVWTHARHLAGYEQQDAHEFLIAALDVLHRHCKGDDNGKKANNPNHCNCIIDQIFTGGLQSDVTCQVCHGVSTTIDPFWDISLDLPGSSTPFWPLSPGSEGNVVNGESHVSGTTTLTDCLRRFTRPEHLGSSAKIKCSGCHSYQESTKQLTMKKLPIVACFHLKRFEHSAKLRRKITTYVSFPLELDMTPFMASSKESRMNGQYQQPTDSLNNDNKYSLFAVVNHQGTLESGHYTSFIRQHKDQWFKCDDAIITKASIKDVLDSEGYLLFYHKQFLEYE
How it was run: as §1

USP24 = USP24 (UniProt Q9UPU5)
Chain of USP24 (Q9UPU5 whole entry): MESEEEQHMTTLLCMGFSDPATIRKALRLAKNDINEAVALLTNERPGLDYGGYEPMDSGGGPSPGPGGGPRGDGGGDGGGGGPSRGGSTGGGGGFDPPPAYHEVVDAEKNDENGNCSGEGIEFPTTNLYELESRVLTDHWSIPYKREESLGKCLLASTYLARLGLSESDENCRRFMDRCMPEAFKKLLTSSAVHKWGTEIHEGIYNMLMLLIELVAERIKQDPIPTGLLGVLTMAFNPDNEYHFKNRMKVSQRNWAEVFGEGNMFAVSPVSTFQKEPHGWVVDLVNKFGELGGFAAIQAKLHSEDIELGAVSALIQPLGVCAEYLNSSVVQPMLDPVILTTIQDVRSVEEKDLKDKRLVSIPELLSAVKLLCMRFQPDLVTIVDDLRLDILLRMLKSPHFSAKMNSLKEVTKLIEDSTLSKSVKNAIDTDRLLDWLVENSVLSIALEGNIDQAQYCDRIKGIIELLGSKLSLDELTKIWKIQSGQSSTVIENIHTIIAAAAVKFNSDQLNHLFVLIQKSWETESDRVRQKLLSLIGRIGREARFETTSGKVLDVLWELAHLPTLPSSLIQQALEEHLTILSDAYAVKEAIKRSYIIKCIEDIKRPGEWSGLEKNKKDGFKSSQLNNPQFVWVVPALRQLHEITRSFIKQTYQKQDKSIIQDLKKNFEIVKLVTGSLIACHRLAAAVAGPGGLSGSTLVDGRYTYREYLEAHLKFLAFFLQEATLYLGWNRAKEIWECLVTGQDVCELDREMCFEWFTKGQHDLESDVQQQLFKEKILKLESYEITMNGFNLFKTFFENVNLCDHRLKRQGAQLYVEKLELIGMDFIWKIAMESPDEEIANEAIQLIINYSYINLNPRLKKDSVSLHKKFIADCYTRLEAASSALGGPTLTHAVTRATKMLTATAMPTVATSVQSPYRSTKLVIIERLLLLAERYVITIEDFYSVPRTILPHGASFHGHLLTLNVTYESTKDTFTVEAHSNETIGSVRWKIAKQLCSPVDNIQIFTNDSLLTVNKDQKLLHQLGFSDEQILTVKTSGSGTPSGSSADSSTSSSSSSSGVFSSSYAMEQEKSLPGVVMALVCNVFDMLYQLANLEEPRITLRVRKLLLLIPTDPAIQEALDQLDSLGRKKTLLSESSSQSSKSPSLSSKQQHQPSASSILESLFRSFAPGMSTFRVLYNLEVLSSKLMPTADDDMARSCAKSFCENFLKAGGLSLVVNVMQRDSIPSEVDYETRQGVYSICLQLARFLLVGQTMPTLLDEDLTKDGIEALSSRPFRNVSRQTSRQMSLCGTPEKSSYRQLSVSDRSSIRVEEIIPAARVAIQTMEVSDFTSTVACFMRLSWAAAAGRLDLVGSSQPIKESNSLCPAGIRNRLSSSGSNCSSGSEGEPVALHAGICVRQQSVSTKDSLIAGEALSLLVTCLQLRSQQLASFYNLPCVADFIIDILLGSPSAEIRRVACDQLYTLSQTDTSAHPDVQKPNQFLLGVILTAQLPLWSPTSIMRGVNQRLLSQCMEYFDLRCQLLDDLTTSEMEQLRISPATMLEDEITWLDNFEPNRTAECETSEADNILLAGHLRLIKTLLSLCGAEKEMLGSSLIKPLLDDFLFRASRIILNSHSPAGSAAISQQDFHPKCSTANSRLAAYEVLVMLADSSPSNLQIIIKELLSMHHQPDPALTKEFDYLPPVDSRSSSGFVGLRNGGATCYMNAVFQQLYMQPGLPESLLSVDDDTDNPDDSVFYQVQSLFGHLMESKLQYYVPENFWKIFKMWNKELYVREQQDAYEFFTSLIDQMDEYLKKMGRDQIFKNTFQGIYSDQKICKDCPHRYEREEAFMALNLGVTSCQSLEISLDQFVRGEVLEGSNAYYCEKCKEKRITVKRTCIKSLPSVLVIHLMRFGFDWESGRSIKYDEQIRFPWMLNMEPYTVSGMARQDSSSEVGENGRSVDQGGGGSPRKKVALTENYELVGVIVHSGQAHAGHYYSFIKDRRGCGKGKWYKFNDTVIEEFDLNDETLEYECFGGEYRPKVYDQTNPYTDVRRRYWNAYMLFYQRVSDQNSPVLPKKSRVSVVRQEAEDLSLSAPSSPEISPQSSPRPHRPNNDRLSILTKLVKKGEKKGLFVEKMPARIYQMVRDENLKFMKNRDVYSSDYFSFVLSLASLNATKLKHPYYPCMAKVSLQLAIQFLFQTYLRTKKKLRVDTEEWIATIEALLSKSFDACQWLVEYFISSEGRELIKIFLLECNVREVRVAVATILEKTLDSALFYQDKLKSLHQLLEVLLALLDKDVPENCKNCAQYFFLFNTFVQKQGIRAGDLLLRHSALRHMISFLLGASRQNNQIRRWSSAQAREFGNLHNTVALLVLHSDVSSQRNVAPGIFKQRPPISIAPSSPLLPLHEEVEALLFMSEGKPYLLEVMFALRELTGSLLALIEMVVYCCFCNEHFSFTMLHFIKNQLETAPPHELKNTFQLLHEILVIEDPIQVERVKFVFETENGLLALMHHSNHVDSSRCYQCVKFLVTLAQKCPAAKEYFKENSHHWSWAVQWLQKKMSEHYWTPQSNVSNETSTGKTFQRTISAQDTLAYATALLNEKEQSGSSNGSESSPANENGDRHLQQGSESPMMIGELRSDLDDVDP
How it was run: as §1

USP25 = biological target: T3, USP25 (UniProt Q9UHP3)
T3 sequence (whole entry): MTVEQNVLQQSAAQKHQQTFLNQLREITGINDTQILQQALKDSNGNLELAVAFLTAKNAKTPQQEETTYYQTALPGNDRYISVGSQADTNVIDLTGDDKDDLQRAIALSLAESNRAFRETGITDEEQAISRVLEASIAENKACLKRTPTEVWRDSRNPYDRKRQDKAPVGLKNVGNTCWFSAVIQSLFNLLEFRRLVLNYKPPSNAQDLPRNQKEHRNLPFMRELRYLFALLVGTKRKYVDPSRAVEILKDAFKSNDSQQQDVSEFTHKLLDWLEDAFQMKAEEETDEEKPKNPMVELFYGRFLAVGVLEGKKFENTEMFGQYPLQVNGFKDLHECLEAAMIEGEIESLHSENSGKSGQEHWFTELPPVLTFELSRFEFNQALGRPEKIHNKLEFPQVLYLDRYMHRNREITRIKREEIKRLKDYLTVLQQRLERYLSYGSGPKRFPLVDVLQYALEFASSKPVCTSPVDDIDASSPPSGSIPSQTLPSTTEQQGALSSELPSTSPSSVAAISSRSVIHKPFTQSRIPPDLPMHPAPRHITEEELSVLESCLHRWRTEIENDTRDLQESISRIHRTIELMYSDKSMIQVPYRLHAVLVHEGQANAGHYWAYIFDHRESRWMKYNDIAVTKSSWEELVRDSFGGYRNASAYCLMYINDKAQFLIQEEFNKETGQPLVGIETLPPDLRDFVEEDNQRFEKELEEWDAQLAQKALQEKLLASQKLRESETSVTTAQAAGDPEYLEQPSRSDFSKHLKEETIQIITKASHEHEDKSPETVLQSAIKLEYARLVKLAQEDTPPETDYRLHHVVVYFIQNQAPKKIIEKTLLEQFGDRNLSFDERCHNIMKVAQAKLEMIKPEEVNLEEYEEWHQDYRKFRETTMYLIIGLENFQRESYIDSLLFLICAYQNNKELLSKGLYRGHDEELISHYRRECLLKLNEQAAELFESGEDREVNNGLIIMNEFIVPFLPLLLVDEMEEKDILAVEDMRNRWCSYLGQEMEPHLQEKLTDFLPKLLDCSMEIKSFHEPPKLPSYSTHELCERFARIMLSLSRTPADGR
How it was run: as §1

USP28 = biological target: T4, USP28 (UniProt Q96RU2)
T4 sequence (whole entry): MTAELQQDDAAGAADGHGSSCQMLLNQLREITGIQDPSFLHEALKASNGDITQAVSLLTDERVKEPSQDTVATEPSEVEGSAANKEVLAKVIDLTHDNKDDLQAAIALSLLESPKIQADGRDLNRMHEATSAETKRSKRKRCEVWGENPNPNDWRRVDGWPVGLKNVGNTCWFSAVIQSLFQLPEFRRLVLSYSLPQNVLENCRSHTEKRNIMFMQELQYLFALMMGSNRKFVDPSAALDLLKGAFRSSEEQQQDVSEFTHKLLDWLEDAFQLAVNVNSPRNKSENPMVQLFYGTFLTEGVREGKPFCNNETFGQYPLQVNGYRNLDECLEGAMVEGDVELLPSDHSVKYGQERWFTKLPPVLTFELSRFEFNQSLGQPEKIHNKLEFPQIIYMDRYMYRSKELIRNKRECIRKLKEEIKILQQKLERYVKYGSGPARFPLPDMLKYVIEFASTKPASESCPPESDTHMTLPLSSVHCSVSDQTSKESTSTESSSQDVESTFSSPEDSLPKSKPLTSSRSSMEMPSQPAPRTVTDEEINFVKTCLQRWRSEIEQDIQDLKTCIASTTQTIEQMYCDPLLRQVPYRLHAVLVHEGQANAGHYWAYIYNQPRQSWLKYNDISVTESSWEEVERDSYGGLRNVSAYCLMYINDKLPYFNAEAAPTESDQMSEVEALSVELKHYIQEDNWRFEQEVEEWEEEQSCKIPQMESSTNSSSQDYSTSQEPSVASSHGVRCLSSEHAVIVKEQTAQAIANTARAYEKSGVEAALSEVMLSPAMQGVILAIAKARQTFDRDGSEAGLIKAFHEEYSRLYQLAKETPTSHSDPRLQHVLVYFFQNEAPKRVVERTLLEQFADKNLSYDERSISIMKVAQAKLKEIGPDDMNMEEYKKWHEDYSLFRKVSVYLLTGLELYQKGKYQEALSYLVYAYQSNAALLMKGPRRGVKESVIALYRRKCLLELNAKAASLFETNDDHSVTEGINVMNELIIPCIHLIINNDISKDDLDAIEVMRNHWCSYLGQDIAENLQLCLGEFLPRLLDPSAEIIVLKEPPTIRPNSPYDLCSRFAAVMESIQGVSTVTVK
How it was run: as §1

Measured: log2 ratio of Biotin-Ahx-Ub-VS probe labelling

O=C(CCl)N1CCC(c2noc3cc(F)ccc23)CC1
inactive: USP19 -0.49 | USP22 -0.492 | USP24 -0.986 | USP25 -0.302 | USP28 -0.607
